Only some compounds are listed: those with a hit (about 13% of all), similar ones and a draw of the others.
USP17 block = inhibitors of human USP17 deubiquitinase. A8MUK1. purified USP17, Ub-rhodamine cleavage fluorescence, 3 h. inhibition, % at 50 µM. 47,000 compounds, 6.5% hits. AID 1645855
USP10 inh = human USP10 deubiquitinase inhibition; purified USP10, Ub-rhodamine fluorescence, 60 min; inhibition, % at 20 µM; 47,000 compounds, 1.1% hits
Target sequence (Q14694 whole entry, looked up): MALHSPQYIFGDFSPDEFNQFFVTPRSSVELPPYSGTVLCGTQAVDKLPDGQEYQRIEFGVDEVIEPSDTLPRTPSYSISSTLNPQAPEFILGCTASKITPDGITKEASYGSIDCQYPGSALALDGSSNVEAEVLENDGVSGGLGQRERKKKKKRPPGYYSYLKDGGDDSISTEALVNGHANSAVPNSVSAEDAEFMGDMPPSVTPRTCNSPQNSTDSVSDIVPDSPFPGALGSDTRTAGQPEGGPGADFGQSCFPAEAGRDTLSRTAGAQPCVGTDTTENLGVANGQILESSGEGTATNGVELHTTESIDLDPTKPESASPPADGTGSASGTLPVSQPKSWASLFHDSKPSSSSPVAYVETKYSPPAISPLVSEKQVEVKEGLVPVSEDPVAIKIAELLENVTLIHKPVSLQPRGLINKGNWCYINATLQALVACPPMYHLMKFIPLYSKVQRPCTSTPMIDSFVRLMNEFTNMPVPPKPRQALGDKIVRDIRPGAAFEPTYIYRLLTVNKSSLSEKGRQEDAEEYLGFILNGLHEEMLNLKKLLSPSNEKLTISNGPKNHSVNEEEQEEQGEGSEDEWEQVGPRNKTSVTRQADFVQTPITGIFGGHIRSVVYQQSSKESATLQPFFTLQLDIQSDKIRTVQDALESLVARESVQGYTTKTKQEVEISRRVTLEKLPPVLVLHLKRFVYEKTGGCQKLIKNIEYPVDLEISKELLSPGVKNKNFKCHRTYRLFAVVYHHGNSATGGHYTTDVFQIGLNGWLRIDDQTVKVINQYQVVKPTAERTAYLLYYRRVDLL
USP8 block = blocks human USP8 ubiquitin-rhodamine cleavage; P40818; purified USP8, Ub-rhodamine cleavage fluorescence, 30 min; inhibition, % at 20 µM; 47,000 compounds, 4.2% hits; AID 1645853
USP28 inh = blocks human USP28 ubiquitin-rhodamine cleavage; Q96RU2; purified USP28, Ub-rhodamine cleavage fluorescence, 30 min; inhibition, % at 25 µM; 47,000 compounds, 3% hits; AID 1645857
USP30 inh = blocks human USP30 ubiquitin-rhodamine cleavage; Q70CQ3; 47,000 compounds, 5.3% hits; inhibition, % at 25 µM; purified USP30, Ub-rhodamine cleavage fluorescence
Starred values were filed as active, the others as inactive. Cut-off read from the data, not from the text of the source: active = inhibition above about 30%; inactive = the rest.

Results for C/C1=C\CCC(C)C(O)CC(O)C(C)C(O)CCC(C)C(O)CC2(O)OC(CC(OC(=O)CC(=O)O)CC(O)CC(O)CC(O)C(C)C(O)/C=C/C(C)C(C(C)CCCCCCCCN=C(N)N)OC1=O)CC(O)C2O (stereo not drawn) ?
USP17 block: 2; USP10 inh: -9; USP8 block: -19; USP28 inh: 51*; USP30 inh: -42

How did Cc1oc2nc[nH]c(=O)c2c1C(=O)NCc1ccccc1 do in these assays?
USP17 block: -140; USP10 inh: -5; USP8 block: -121; USP28 inh: -145; USP30 inh: inactive

How did COc1ccc(-c2cnn3c2NC(=O)CC3C(=O)Nc2ccc3c(c2)OCO3)cc1 (stereo not drawn) do in these assays?
USP17 block: 2; USP10 inh: 24; USP8 block: 25; USP28 inh: -6; USP30 inh: 10

What do the screens show for `CNc1ncc(C(=O)c2ccc(Br)cc2)s1`?
USP17 block: 47*; USP10 inh: 1; USP8 block: 16; USP28 inh: 3; USP30 inh: 39*

How did Cn1nc(C(=O)N2CCN(c3ccccn3)CC2)c2c1-c1ccsc1CC2 do in these assays?
USP17 block: 0; USP10 inh: 1; USP8 block: 1; USP28 inh: 2; USP30 inh: -4

What do the screens show for `O=C(/C=C/c1c(F)cccc1Cl)N1CCc2ccccc2C1`?
USP17 block: 75*; USP10 inh: 9; USP8 block: 93*; USP28 inh: 43*; USP30 inh: 29

What do the screens show for `Cn1c(NCc2ccc3c(c2)OCO3)nc(=O)n(-c2ccccc2)c1=O`?
USP17 block: 9; USP10 inh: -1; USP8 block: 18; USP28 inh: 12; USP30 inh: 16

What do the screens show for `CCOC(=O)Cn1c(=O)c(C(=O)NC(=O)OCC)cn(Cc2cccs2)c1=O`?
USP17 block: 22; USP10 inh: 5; USP8 block: 0; USP28 inh: 1; USP30 inh: 31*

How did O=C(c1cn(-c2cccc(F)c2)nn1)N1CCc2ccccc2C1 do in these assays?
USP17 block: 55*; USP10 inh: 2; USP8 block: 1; USP28 inh: 1; USP30 inh: 11

What do the screens show for `Cc1c(C)n(-c2ccccc2)c2ncn(CC(=O)NCCCc3ccccc3)c(=O)c12`?
USP17 block: 70*; USP10 inh: 3; USP8 block: 11; USP28 inh: -2; USP30 inh: -1

How did COc1ccc(C(=O)NCCc2c[nH]c3ccccc23)cc1[N+](=O)[O-] do in these assays?
USP17 block: -11; USP10 inh: -3; USP8 block: -71; USP28 inh: 39*; USP30 inh: 3

Results for COc1ccc(NC(=O)c2ccco2)cc1NC(=O)COc1ccc(Cl)cc1Cl ?
USP17 block: -2; USP10 inh: 1; USP8 block: 43*; USP28 inh: 0; USP30 inh: -5

Results for CCCOc1ccc(C(=O)Nc2ccc(OCC)c3ncccc23)cc1 ?
USP17 block: 12; USP10 inh: -1; USP8 block: -14; USP28 inh: -2; USP30 inh: 0

Results for O=c1[nH]c2c(cc1CNc1ccc(Cl)cc1)c(-c1cccc(F)c1)nn2-c1ccccc1 ?
USP17 block: 38*; USP10 inh: 5; USP8 block: -9; USP28 inh: -16; USP30 inh: -62

Results for COC(=O)c1cccc(Nc2cc(C)nc3nc(-c4cccnc4)nn23)c1 ?
USP17 block: 13; USP10 inh: 5; USP8 block: -7; USP28 inh: 13; USP30 inh: 20

Results for NS(=O)(=O)c1cccc(NC(=O)/C=C/c2cn(-c3ccccc3)nc2-c2cccc([N+](=O)[O-])c2)c1 ?
USP17 block: 4; USP10 inh: 63*; USP8 block: 71*; USP28 inh: 23; USP30 inh: 34*

Results for COc1ccc(-c2nnc(SC(C(=O)c3ccccc3)c3ccccc3)o2)cc1 (stereo not drawn) ?
USP17 block: 29; USP10 inh: 7; USP8 block: 8; USP28 inh: 10; USP30 inh: -12

How did COc1cccc(C(=O)Nc2ccccc2-c2nc3ccc(C)cc3[nH]2)c1 do in these assays?
USP17 block: 9; USP10 inh: 11; USP8 block: 4; USP28 inh: 5; USP30 inh: 4

What do the screens show for `Cc1ccc(S(=O)(=O)N[C@@H](C(=O)N2CCC(C(=O)N[C@@H](Cc3ccccc3)C(=O)O)CC2)C(C)C)cc1`?
USP17 block: 0; USP10 inh: 3; USP8 block: 9; USP28 inh: -2; USP30 inh: 5

Results for O=C(CC1C(=O)N(C2CCCC2)c2nc3ccccc3n21)Nc1ccccc1C(F)(F)F (stereo not drawn) ?
USP17 block: 34*; USP10 inh: 0; USP8 block: 17; USP28 inh: 0; USP30 inh: 23

Assay outcomes: PubChem, Buhrlage Lab, Dana-Farber Cancer Institute and Novartis Institutes for BioMedical Research (Cambridge, Mass)
